# Test results reported in the supplement of paper PMC3334620.
# Over roughly 33,000 sequences, “E-score (-0.5 to 0.5)” has its median near -0.016; the highest 2% begin near 0.31. The entries come from a sample that favours the highest values as a whole.
# Biological target: Cst6 (UniProt P40535)
# Experiment: PBM E-score (8-mer binding enrichment) (E-score (-0.5 to 0.5)); higher = stronger / more preferred TF binding
# Settings: protein concentration: 200 nM; construct: GST-DNA-binding domain
# Method: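 Universal 'all 10-mer' protein binding microarrays (Agilent AMADID 015681) probed with GST-tagged S. cerevisiae TFs (full-length or DBD) made by in vitro transcription/translation (PURExpress), about 100-200 nM. Bound TF was detected with fluorescent anti-GST. Each ungapped 8-mer (which stands for itself and its reverse complement) is scored by the PBM enrichment score (E-score), a modified Wilcoxon-Mann-Whitney statistic from -0.5 to +0.5, computed with the Universal PBM Analysis Suite. Scale: above 0.35 generally sequence-specific binding.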
# UniProt P40535, sequence (P40535 whole entry): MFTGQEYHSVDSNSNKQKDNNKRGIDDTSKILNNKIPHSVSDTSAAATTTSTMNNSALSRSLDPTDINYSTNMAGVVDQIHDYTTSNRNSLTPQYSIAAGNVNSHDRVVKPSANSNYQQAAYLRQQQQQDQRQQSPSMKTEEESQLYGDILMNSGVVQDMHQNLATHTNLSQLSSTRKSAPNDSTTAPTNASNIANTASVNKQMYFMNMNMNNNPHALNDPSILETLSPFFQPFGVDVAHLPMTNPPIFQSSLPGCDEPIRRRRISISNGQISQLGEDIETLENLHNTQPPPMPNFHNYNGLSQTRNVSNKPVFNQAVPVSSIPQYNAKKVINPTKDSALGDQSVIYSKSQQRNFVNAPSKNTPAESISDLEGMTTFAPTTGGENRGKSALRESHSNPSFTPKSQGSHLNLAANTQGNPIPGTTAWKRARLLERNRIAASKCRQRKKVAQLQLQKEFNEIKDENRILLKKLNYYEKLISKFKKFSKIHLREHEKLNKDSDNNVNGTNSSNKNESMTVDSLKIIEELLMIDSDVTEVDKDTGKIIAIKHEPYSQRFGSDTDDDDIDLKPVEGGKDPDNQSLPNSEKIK
row,Sequence,PBM E-score
1,CAACGCCG,0.191
2,TGTGGAAA,0.186
3,CGCGTCAA,0.211
4,ACGACACG,0.0167
5,CGACGTCG,-0.0227
6,CCGTATAA,0.225
7,GACGCGGC,0.318
8,ATGCCTCC,-0.0323
9,GAGCAGGA,-0.154
10,AGGTTCGC,-0.315
11,CAGCCAAA,0.0814
12,ACGCGATG,0.122
13,CATCATAC,0.374
14,GGAGCTGA,-0.207
15,AACTGCCT,0.129
16,GCCGTCAC,0.334
17,ACGTCGAA,0.112
18,AATTATTA,0.321
19,ATAATGAG,0.0695
20,CCGTACTC,-0.113
21,CGAGACTA,0.0119
22,AAATGACT,0.0956
23,AGACAACA,0.0611
24,ATTATGAA,0.292
25,CTATGACA,0.264

row,Sequence,PBM E-score
1,CTCCTGGC,-0.195
2,ATGTCATG,0.425
3,CTCTACGC,-0.109
4,AGTCAACC,-0.219
5,GTCACATA,0.245
6,CAGCTGCC,-0.146
7,AATGCGGC,0.266
8,CAACAGCC,0.153
9,CCGGCGTC,-0.0641
10,GTGCCGTA,0.389
11,CCTGACAC,0.029
12,GGACGTAC,-0.065
13,GGGACATA,-0.0929
14,CGCATACC,0.117
15,GATTACAC,0.171
16,GTTATGTA,0.165
17,CTGTCGCA,-0.146
18,AGATGATG,0.346
19,CAAACCTC,-0.272
20,AAATATGA,0.239
21,CTGATGGA,-0.0729
22,AGTGGCGC,0.00481
23,CAGTGCAA,0.0823
24,AAATCCTA,0.0429
25,ACACGTAC,-0.0236

row,Sequence,PBM E-score
1,ATGCGGCA,0.312
2,ATTACATA,0.396
3,CCGGCCAA,-0.232
4,TCGCCAGA,-0.0255
5,AGGCGACT,-0.103
6,AGTCACTA,0.209
7,GTCGTCAA,0.147
8,CTGAGAGC,-0.0922
9,ACGTAACA,0.386
10,GGAGGTAA,-0.0533
11,CCGGTGAC,0.335
12,CGCCCCAA,0.0361
13,AACGTCGG,-0.174
14,ACTAAAGC,0.0156
15,CCGTCACA,0.139
16,CAATGATG,0.391
17,AACGGCAC,0.343
18,GACCAAAC,0.0333
19,GAAACCTA,-0.148
20,AAATACAA,0.321
21,GACTGCTC,-0.26
22,CTACGTAG,0.137
23,AACGTTGC,-0.0467
24,CTCCTCAG,-0.231
25,TAAAGTCA,0.0375

row,Sequence,PBM E-score
1,AATTAATA,0.39
2,ACACGTAT,0.238
3,AATCGTCT,0.11
4,CCCACGGG,-0.214
5,ACATTTCC,0.13
6,ACGTCAAA,0.389
7,ATGCATCA,0.372
8,GGGAGTAC,-0.226
9,CAAAAAAC,0.201
10,CATGACCC,-0.0425
11,CTACCCCA,-0.16
12,ATACGGCG,0.36
13,TATCGTGA,0.0604
14,AGCCGACA,-0.162
15,AGTGATGG,0.0422
16,GAAGAACA,0.131
17,GGGGCTTA,-0.346
18,TGCACCAA,-0.0568
19,ACATCACA,0.328
20,ATCAAATG,0.0892
21,GATGACCA,0.101
22,ATCTCGTG,-0.0972
23,GTAACGTA,0.302
24,ACATCACG,0.303
25,GAACGGTC,-0.223

row,Sequence,PBM E-score
1,CATCATGA,0.363
2,TGCCTTAA,-0.0513
3,AGCTAAAG,-0.0194
4,ATTTTTAC,0.201
5,TCGGCACA,-0.0165
6,ACTGTGGG,-0.0161
7,GTATATTA,0.261
8,ACTCTGGA,0.109
9,GGTGGCGA,-0.11
10,TACGTATA,0.328
11,GTTGATGA,0.309
12,CAAAAAAG,0.254
13,CGTAATCA,0.427
14,TATCATCA,0.341
15,GGTCATAC,0.151
16,GGGGAAAA,-0.101
17,CGTATGAC,0.443
18,CGACATCC,-0.0566
19,CACCCCGG,-0.19
20,ACCATCGA,-0.0265
21,CTGACCTA,-0.0164
22,ATTATAAG,0.182
23,AGTCTCAA,-0.217
24,ATTATATA,0.239
25,ATATGTCA,0.404

row,Sequence,PBM E-score
1,GCGCGTTA,0.0245
2,GCTATACC,-0.19
3,CTGCCGTA,0.0163
4,ACGTCAGC,0.482
5,AATACGGT,-0.0647
6,TCTAACCA,0.057
7,CTAGATTC,-0.0987
8,TCAGAGGA,-0.193
9,CCACCTAA,-0.0425
10,TTCCAAAA,0.0844
11,TATGACCA,0.202
12,CTACTCAC,0.212
13,GCGATGAA,0.0225
14,AATTACCC,0.0706
15,AGGATGTA,0.0787
16,TAAATTTA,0.237
17,GGAGGCGA,-0.154
18,AATTTTTA,0.228
19,GTTACGCA,0.266
20,ATATTTTA,0.233
21,AAGCTTGA,-0.0535
22,ACAGAGAT,0.178
23,AATTATGT,0.304
24,AGTTGACC,-0.114
25,CACGTAAC,0.262

row,Sequence,PBM E-score
1,CTCTATTA,0.0287
2,GGACGGAA,-0.119
3,GGGACGTA,0.0851
4,CCATATTA,0.0718
5,TACCAGAA,0.0986
6,CCTTCCGA,-0.149
7,AGGATGCC,0.0165
8,CCGTCGGA,-0.114
9,GTCAGTGA,0.308
10,TCATTACA,0.368
11,GATAACCA,-0.0596
12,ATGATGAC,0.378
13,AGGCGTCA,0.256
14,GGTGATGA,0.362
15,AAGCCGAC,-0.231
16,ATCAGTGA,0.136
17,CTTCCCGA,-0.0284
18,AGTCTTCA,-0.0551
19,AATCATCC,0.113
20,CGGTGCAA,-0.202
21,ACTCCAGT,-0.162
22,GAGATGCA,-0.071
23,ACATCGGC,-0.0191
24,ACAGGCGG,-0.104
25,CTACGTAC,0.00059

row,Sequence,PBM E-score
1,AAGCACGT,0.0741
2,GACACCAC,-0.0664
3,ATTGCTCC,-0.0682
4,AGATGACT,0.0398
5,AGACGTCG,-0.103
6,TAACCAGA,-0.0457
7,ATCCGCAA,-0.0389
8,GTCTCTTA,-0.00905
9,ACGCGTCT,-0.0602
10,ATGTCTGG,-0.0099
11,CCGCGTCA,0.34
12,ATTAAAAG,0.173
13,ATCAAGTC,0.0221
14,CAGGACAA,0.0953
15,AGACATCA,0.0931
16,CCGCTCCA,-0.152
17,ATACGTAT,0.376
18,CAATGAAA,0.153
19,AAATTACC,0.199
20,TAGTGCCA,-0.123
21,ACGGTCAC,0.152
22,AGCCGCAC,0.188
23,TAATGCCA,0.197
24,ATTACATC,0.433
25,TCATGAGA,0.214

row,Sequence,PBM E-score
1,AGCCGGGC,-0.185
2,GAGCCTCC,-0.278
3,CGTCACGC,0.441
4,GCGGCACC,0.311
5,CGTTGTCC,0.126
6,ATGATGAA,0.367
7,GGGTGACA,0.243
8,CTCATCTA,-0.113
9,AATGATAT,0.322
10,ATCTAGGA,-0.0727
11,TACGTTAA,0.189
12,TATGCTAA,0.0861
13,ATAAAAAA,0.234
14,GGACGAAC,-0.0196
15,CCCTAACA,0.127
16,ATAGCGGA,-0.107
17,AATCCACC,-0.121
18,AATAAGAG,0.055
19,GTCACCAC,0.373
20,ATAATATA,0.358
21,CATTATCG,0.0831
22,CGTAATGC,0.365
23,GGTCACCA,-0.148
24,GATGACGC,0.473
25,AGAAAACG,0.168

row,Sequence,PBM E-score
1,GACGTAAC,0.46
2,AGGAGCCT,-0.209
3,ATAAAAGG,0.0584
4,CGACATCA,0.411
5,CTACCGTA,0.0736
6,CAGTTTTA,0.00126
7,TACCTGCA,-0.0618
8,CTAATATA,0.302
9,CCAGGCTC,-0.28
10,CTACATCA,0.302
11,AGGGCGGG,-0.0957
12,CATACGAA,0.154
13,ACGTGACA,0.248
14,CTTACGTA,0.466
15,ACCATGAA,0.0849
16,GTGCCGGA,-0.104
17,AGAACGTC,0.142
18,ACGCCGCT,0.233
19,ATCACCGA,0.212
20,AAATCATC,0.175
21,ACTACCGC,-0.0306
22,ACGTATTG,0.238
23,AGAAATCG,-0.0866
24,ATAAATAA,0.335
25,CCCAGGGA,-0.37

row,Sequence,PBM E-score
1,GATGCACC,-0.163
2,GCATCGAA,-0.0745
3,ACCGTAAG,0.109
4,AACTCTGT,0.0458
5,ATATTACG,0.415
6,ACGCGAGG,0.0628
7,AGTCAATA,0.0835
8,ACGATTCT,0.039
9,ACGTCATA,0.494
10,ACTATGAC,0.264
11,GCGACGGA,-0.224
12,ATACGGGC,-0.204
13,GCAGCAGC,-0.133
14,AGTGCGGC,0.173
15,ACGTATGA,0.432
16,GTAGCCGA,-0.191
17,CATCTGAA,0.037
18,GTATGTAA,0.282
19,ATAATCAG,0.106
20,AAAAATTC,0.186
21,GCCTTAAA,0.151
22,CTGACGCC,0.119
23,AAACAGGT,0.0221
24,ATAGTCGA,0.168
25,GCCGTCAA,0.0714

row,Sequence,PBM E-score
1,AACACAAA,0.0222
2,CCGCGTCG,0.0654
3,CACGTCTA,-0.0114
4,CCGTAACC,-0.0836
5,TGACAAAA,0.337
6,ACTTGCGC,-0.0133
7,CCGCAACA,0.113
8,CCATGACG,0.457
9,AATTTTGC,0.144
10,ATTGGCCC,-0.36
11,ACGGCACA,0.327
12,ATCATCAC,0.341
13,AGATGACC,0.0152
14,GGGGTGAC,0.284
15,CAACTGAC,0.0886
16,CAATACAA,0.15
17,TTAATTAA,0.0995
18,GGTCATTA,0.178
19,AACCTAAT,-0.0438
20,CGTCACTA,0.459
21,TAGCCCGA,-0.177
22,CTTCCTGA,0.112
23,TATATAAA,0.298
24,GGAAATCA,0.0954
25,CTCATCGC,-0.0477

row,Sequence,PBM E-score
1,CCAGCTCA,-0.146
2,AGTCATAC,0.144
3,ACCGTCAA,0.159
4,CAATGGCC,-0.314
5,CACGTCCC,-0.216
6,GACGCATA,0.315
7,GATCGGAC,-0.0973
8,CTGCGTCC,-0.11
9,GTCATGAA,0.268
10,CTCATTGC,0.105
11,AACGCCGC,0.361
12,AAATGGCC,-0.0934
13,AGAACAAT,0.25
14,ATTTGCTA,0.156
15,AATGACGC,0.453
16,ACGTCAGG,0.413
17,CGAATGAA,0.0688
18,ATTATTAC,0.339
19,CCGTCACC,0.411
20,GTGTCAAC,0.0573
21,AGTCATGA,0.124
22,GACGTACC,0.349
23,AATGCCGT,0.418
24,GCTCCGAA,-0.0443
25,CCTGGATC,-0.334

row,Sequence,PBM E-score
1,GACCTAAC,0.0894
2,ACGGCTTC,0.0724
3,AATTTATC,0.312
4,TCGTCAGA,0.124
5,TAATGATA,0.387
6,TCCCCACA,-0.103
7,ACCATGAC,0.395
8,GGAAATGA,0.195
9,AATTATGG,0.0357
10,AATTCGTA,0.252
11,GATTACGA,0.364
12,CATGATAC,0.251
13,CTACGTCC,-0.0878
14,GCGTTAAA,-0.0116
15,CTGGCGTC,-0.0408
16,ATGTCAAT,0.26
17,TATATATA,0.315
18,ACGTAATG,0.476
19,ATGAAATC,0.314
20,TGACGACA,0.476
